Results from the supplement of paper PMC10981050.
Several values for one entry are separate records, joined by “and”; a condition that tells them apart may be missing. Identical values can stand only once. Counter-ions that a name gives are not always drawn.

Key:
Experiment in all cases: cell viability relative to vehicle control; higher = less cytotoxic
Conditions in all cases: 10 µM
K562 = test system: K562
Method in brief: (§1)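 Mutant clones made by CRISPR editing and their isogenic wild-type counterparts, from four leukaemia lines, were exposed to a single 10 µM dose of each library compound for 48 h. The supernatant was then removed and CellTiter-Glo luminescence was read. Viability was reported as percent of the on-plate vehicle control.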

MARIMO = test system: MARIMO
Method in brief: as §1

MOLM14 = test system: MOLM14
Method in brief: as §1

OCI-AML2 = test system: OCI-AML2
Method in brief: as §1

| Compound | cell viability (K562; SRSF2 genotype: SRSF2 P95H/wt) | cell viability (K562; SRSF2 genotype: SRSF2 wt/wt) | cell viability (MARIMO; SRSF2 genotype: SRSF2 P95H/wt) | cell viability (MARIMO; SRSF2 genotype: SRSF2 wt/wt) | cell viability (MOLM14; SRSF2 genotype: SRSF2 P95H/wt) | cell viability (MOLM14; SRSF2 genotype: SRSF2 wt/wt) | cell viability (OCI-AML2; SRSF2 genotype: P95H/wt) | cell viability (OCI-AML2; SRSF2 genotype: wt/wt) |
| --- | --- | --- | --- | --- | --- | --- | --- | --- |
| O=C(Cn1cnnn1)N[C@@H]1C(=O)N2C(C(=O)O)=C(CSc3nncs3)CS[C@H]12 [Ceftezole] | 102% and 97.3% | 103% | 96.3% | 105% | 105% | 104% | 103% | 109% |
| CC1(C)OC(=O)C=C[C@]2(C)[C@H]3CC[C@@]4(C)[C@H](c5ccoc5)OC(=O)[C@H]5O[C@]54[C@]3(C)C(=O)C[C@@H]12 [Obacunone] | 103% and 98.1% | 95.4% | 92.7% | 95.5% | 97.4% | 102% | 91.1% | 93.6% |
| Cc1ccc(NC(=O)c2ccc(CN3CCN(C)CC3)cc2)cc1Nc1nc(-c2cccnc2)cs1 [Masitinib (AB1010)] | 6.35% and 18.8% | 12.1% | 72.5% | 59.7% | 70.3% | 67.8% | 52% | 52.1% |
| COc1cc(F)c(C(C)C)cc1-c1ccc(C(F)(F)F)cc1CN1C(=O)O[C@H](c2cc(C(F)(F)F)cc(C(F)(F)F)c2)[C@@H]1C [Anacetrapib (MK-0859)] | 97.5% and 95.6% | 92.9% | 91.2% | 105% | 98.7% | 99% | 91.8% | 102% |
| OC[C@H]1O[C@@H](O[C@@H]2OC=C[C@H]3[C@H](O)[C@@H]4O[C@]4(CO)[C@@H]23)[C@H](O)[C@@H](O)[C@@H]1O [Catalpol] | 106% and 108% | 104% | 103% | 115% | 99.9% | 105% | 96.7% | 106% |
| CCN1CCN(c2cc3c(cc2F)c(=O)c(C(=O)O)cn3C2CC2)CC1 [Enrofloxacin] | 98.9% and 111% | 99.2% | 108% | 111% | 103% | 111% | 109% | 109% |
| CC(C)(C)NC(=O)c1cncn1C1CCN(c2ccc(-c3nnc(C(F)(F)F)o3)cn2)CC1 | 69% and 57.2% | 63.8% | 53.1% | 64.5% | 56.7% | 45.7% | 8.34% | 20.6% |
| CC[C@H]1OC(=O)C[C@@H](O)[C@H](C)[C@@H](O[C@@H]2O[C@H](C)[C@@H](O)[C@H](N(C)C)[C@H]2O)[C@@H](CCN2C[C@H](C)C[C@H](C)C2)C[C@@H](C)C(=O)/C=C/C(C)=C/[C@@H]1CO[C@@H]1O[C@H](C)[C@@H](O)[C@@H](OC)[C@H]1OC [Tilmicosin phosphate] | 102% | 108% | 98% | 103% | 106% | 101% | 108% | 112% |
| O=C(O)P(=O)(O)O [Foscarnet Sodium] | 106% and 108% | 107% | 101% | 108% | 101% | 109% | 112% | 95.6% |
| O=c1sn(-c2cccc3ccccc23)c(=O)n1Cc1ccccc1 [Tideglusib] | 77.4% and 78.3% | 82.9% | 70.7% | 79.9% | 55.5% | 68.8% | 54.7% | 53.3% |
| COC1=CC(=O)c2ccccc2C1=O [2-Methoxy-1,4-naphthoquinone] | 3.03% and 1.06% | 18.6% | 46.3% | 48% | 31.2% | 17.5% | 36.9% | 38.8% |
| Cc1c(Nc2ncccc2C(=O)O)cccc1C(F)(F)F [Flunixin meglumin] | 95.8% and 87.2% | 93.9% | 89.8% | 96.2% | 87.4% | 89.4% | 90.4% | 101% |
| COc1cc2c(cc1O)C[C@H]1c3cc(O)c(OC)cc3CC[N+]1(C)C2 (stereo partly drawn) [Phellodendrine chloride] | 92.6% and 101% | 98.5% | 100% | 95.6% | 103% | 95.9% | 96.7% | 102% |
| Cc1c[nH]c(C=C2C(=O)Nc3ccccc32)c1CCC(=O)O | 91.9% and 93.8% | 91.2% | 95.2% | 92.2% | 32.7% | 28% | 54.2% | 58.1% |
| CC(=O)OCC1=C(C(=O)O)N2C(=O)C(NC(=O)CSC(=NC(C)C)NC(C)C)C2SC1 (stereo not drawn) [Cefathiamidine] | 103% and 98.2% | 103% | 103% | 110% | 96.1% | 104% | 102% | 113% |
| Nc1ncnc2c1c(-c1cccc(OCc3ccccc3)c1)cn2C1CC(CN2CCCC2)C1 (stereo not drawn) | 85.5% and 90.3% | 88.4% | 47.1% | 40.6% | 39.4% | 55.1% | 35.1% | 41.8% |
| C[C@](N)(Cc1ccc(O)c(O)c1)C(=O)O [Methyldopa (Aldomet)] | 90.6% and 100% | 100% | 97.2% | 104% | 98.3% | 101% | 98.4% | 96.6% |
| O=C(O)CC(C(=O)O)n1c(O)c(C2=c3cc(Br)ccc3=NC2=O)sc1=S (stereo not drawn) | 96.1% and 99.4% | 99.6% | 97.7% | 100% | 81.8% | 89.4% | 113% | 103% |
| COc1cccc(-c2c(C)n(Cc3c(F)cccc3C(F)(F)F)c(=O)n(C[C@H](NCCCC(=O)O)c3ccccc3)c2=O)c1F [Elagolix Sodium] | 97% and 93% | 96.3% | 104% | 115% | 99% | 101% | 110% | 104% |
| N#CC1(c2ccc(NC(=O)c3cccnc3NCc3ccncc3)cc2)CCCC1 [Apatinib mesylate] | 79.4% and 87.5% | 81.8% | 77.7% | 86.2% | 45.8% | 42.6% | 68.4% | 62.5% |
| COC(=O)N[C@H](C(=O)N1CCC[C@H]1c1ncc(-c2ccc(-c3ccc(-c4cnc([C@@H]5CCCN5C(=O)[C@@H](NC(=O)OC)C(C)C)[nH]4)cc3)cc2)[nH]1)C(C)C [Daclatasvir Digydrochloride] | 79.2% and 78.8% | 75.9% | 62.1% | 73.5% | 67.7% | 77.9% | 78.2% | 74% |
